The record followed here is PubChem BioAssay (NCATS).

Assay [1] can be described thus: qHTS profiling for inhibitors of Plasmodium falciparum (3D7) proliferation (AID 743322).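 Also: infected erythrocytes exposed to compound for 72 h before lysis; 100% = DMSO vehicle wells and 0% = 0.29 µM artemisinin.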 The conditions noted are these: P. falciparum 3D7 proliferation; at 28.7 µM (top of the series). The essentials:
(§1)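 Erythrocytes infected with P. falciparum (0.3% parasitemia, 2.5% hematocrit) incubated with compounds 72 h at 37 C, 5% CO2. Lysis with saponin/Triton buffer containing SYBR Green I, overnight at room temperature in the dark; DNA fluorescence (485/535 nm) normalised to 0.29 uM artemisinin and DMSO.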

Assay [2] is described as follows: qHTS profiling for inhibitors of Plasmodium falciparum (DD2) proliferation (AID 743323). To be noted: lower = more inhibition; at 28.7 µM (top of the series). In short, it runs like this:
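Parasite DNA quantified by SYBR Green fluorescence (ex 485, em 535 nm) after saponin/Triton lysis and overnight dark incubation. Cultures: 0.3% parasitemia, 2.5% hematocrit, 72 h, 37 C; data scaled between DMSO and 0.29 uM artemisinin.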
(Quantitative high-throughput screening tests each substance at several concentrations.)

A short description of assay [3]: qHTS profiling for inhibitors of Plasmodium falciparum (HB3) proliferation (AID 743324).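 Also: 100% = DMSO vehicle wells and 0% = artemisinin-treated control wells.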 To be noted: Plasmodium falciparum HB3 blood-stage proliferation; at 28.7 µM (top of the series). In short, it runs like this: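 P. falciparum HB3 grown in erythrocytes (0.3% parasitemia, 2.5% hematocrit final) with compound for 72 h at 37 C, 5% CO2. Parasite DNA detected by SYBR Green after saponin/triton lysis overnight; normalized to 0.29 uM artemisinin and DMSO.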

Assay [4] in a line: qHTS profiling of the MIPE4 collection as inhibitors of Plasmodium falciparum (3D7) proliferation (AID 743344).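 Also: scaled between DMSO vehicle wells and 0.29 µM artemisinin as full inhibition.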 The conditions noted are these: P. falciparum 3D7 in erythrocytes, SYBR Green DNA fluorescence, 72 h; at 28.5 µM (top of the series). In short, it runs like this: as §1
Assay [5] is described as follows: qHTS profiling of the MIPE4 collection as inhibitors of Plasmodium falciparum (DD2) proliferation (AID 743345). To be noted: P. falciparum Dd2 in erythrocytes, SYBR Green DNA, 72 h; at 28.5 µM (top of the series). In short, it runs like this: as §1
Assay [6] is described as follows: qHTS profiling of the MIPE4 collection as inhibitors of Plasmodium falciparum (DD2) proliferation (Rep 2) (AID 743346). To be noted: P. falciparum Dd2 in erythrocytes, SYBR Green DNA, 72 h; at 28.5 µM (top of the series). In short, it runs like this: as §1
Assay [7] in a line: qHTS profiling of the MIPE4 collection as inhibitors of Plasmodium falciparum (HB3) proliferation (AID 743347).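 Also: plate controls were DMSO vehicle wells for no effect and artemisinin wells for full effect.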 The conditions noted are these: P. falciparum HB3 in erythrocytes, SYBR Green DNA, 72 h; at 28.5 µM (top of the series). The essentials:
as §1

Molecules are shown by their SMILES.

Regarding `O=C([C@H](Cc1ccc(OS(=O)(=O)c2cccc3cnccc23)cc1)NS(=O)(=O)c1cccc2cnccc12)N1CCN(c2ccccc2)CC1`, the remaining parasite growth % (stronger effect = lower value) in assay [1] is -0.827%. The same molecule displayed an activity, percent of control in assay [2] of 1.24%. For the same molecule, in assay [3], the remaining proliferation (% of control), lower = more inhibition came out at 0.712%.
`O=C(OCc1ccccc1)N1CCN(C(=O)[C@H](Cc2ccc(O[S+](=O)([O-])c3cccc4cnccc34)cc2)N[S+](=O)([O-])c2cccc3cnccc23)CC1`: the remaining parasite growth % (stronger effect = lower value) in assay [1] was -0.959%. In assay [2], this molecule showed an activity, percent of control of 0.261%. Moreover, the remaining proliferation (% of control), lower = more inhibition in assay [3] is -0.068%.
As to `CCCC[C@@H]1C[C@@H](C(=O)NC([C@H](C)Cl)[C@H]2O[C@H](S)[C@H](O)[C@@H](O)[C@@H]2O)N(C)C1` (some centres undefined), in assay [1], the remaining parasite growth % (stronger effect = lower value) turned out to be 39%. Also, in assay [2], the activity, percent of control was determined as 33.1%. For the same molecule, the remaining proliferation (% of control), lower = more inhibition in assay [3] is 31.5%. The molecule further showed a parasite growth, % of DMSO control in assay [4] of 29.2%. In assay [5], this molecule came in with a parasite growth remaining, % of DMSO control (lower = more inhibition) of 38%. Moreover, the parasite growth, % of control (lower = inhibition) in assay [6] is 28%. In addition, the growth, % of control in assay [7] stood at 52.4%.
As for `CN(C)CCC=C1c2ccccc2COc2ccccc21`, the parasite growth, % of DMSO control in assay [4] was found to be 86.6%. This molecule also registered a parasite growth remaining, % of DMSO control (lower = more inhibition) in assay [5] of 53.4%. This molecule also displayed a parasite growth, % of control (lower = inhibition) in assay [6] of 55.1%. Further, the growth, % of control in assay [7] turned out to be 96.7%.
With `CO[C@@]12[C@H](COC(N)=O)C3=C(C(=O)C(C)=C(N)C3=O)N1C[C@H]1N[C@H]12`, in assay [1], the remaining parasite growth % (stronger effect = lower value) was -0.57%. The molecule also showed an activity, percent of control in assay [2] of 0.869%. In addition, the remaining proliferation (% of control), lower = more inhibition in assay [3] was -0.956%.
Taken in the same sequence, the figures for `CS(=O)(=O)c1ccc(-c2cnc(N)c(-c3ccc(C(F)(F)F)nc3)c2)cc1` were 2.16%, 8.27% and 4.13%.
`CC(C)=CCCC(C)=CCNCCNC1C2CC3CC(C2)CC1C3` (centres undefined) came in with a parasite growth, % of DMSO control in assay [4] of 4.83%. Also, in assay [5], the parasite growth remaining, % of DMSO control (lower = more inhibition) came to 6.17%. This molecule gave a parasite growth, % of control (lower = inhibition) in assay [6] of 13.8%. This molecule also displayed a growth, % of control in assay [7] of 2.71%.
As to `CCN(CC)CCOc1ccc2c(=O)c3ccc(Cl)cc3n(CCN(CC)CC)c2c1`, the remaining parasite growth % (stronger effect = lower value) in assay [1] is -1.28%. The same molecule gave an activity, percent of control in assay [2] of 0.385%. Moreover, the remaining proliferation (% of control), lower = more inhibition in assay [3] is -0.0504%. The parasite growth, % of DMSO control in assay [4] stood at 4.98%. Further, the parasite growth remaining, % of DMSO control (lower = more inhibition) in assay [5] was 6.06%. This molecule registered a parasite growth, % of control (lower = inhibition) in assay [6] of 27.8%. Besides, the growth, % of control in assay [7] was found to be 5.14%.
On to `O=C1CCC(C2=C(O)c3ccccc3C(=O)C2=O)CC1`, for which the remaining parasite growth % (stronger effect = lower value) in assay [1] was determined as 7.05%. In assay [2], this molecule returned an activity, percent of control of 6.83%. Further, the remaining proliferation (% of control), lower = more inhibition in assay [3] turned out to be 5.38%.
As for `CN([C@@H](Cc1ccc(O[S+](=O)([O-])c2cccc3cnccc23)cc1)C(=O)N1CCN(C(=O)OCc2ccccc2)CC1)[S+](=O)([O-])c1cccc2cnccc12`, the parasite growth, % of DMSO control in assay [4] came to 4.76%. The same molecule gave a parasite growth remaining, % of DMSO control (lower = more inhibition) in assay [5] of 6.72%. Moreover, the parasite growth, % of control (lower = inhibition) in assay [6] amounted to 26.8%. Besides, the growth, % of control in assay [7] was 8.42%.
Take `O=C([C@H](Cc1ccc(O[S+](=O)([O-])c2cccc3cccnc23)cc1)N[S+](=O)([O-])c1ccccn1)N1CCN(c2ccccc2)CC1`: the remaining parasite growth % (stronger effect = lower value) in assay [1] was -1.21%. The activity, percent of control in assay [2] stood at 2.43%. Besides, in assay [3], the remaining proliferation (% of control), lower = more inhibition was -0.011%.
